Assay outcomes deposited in PubChem BioAssay by National Center for Advancing Translational Sciences (NCATS).
Rows were chosen to be rich in hits. Some 7.5% of all compounds tested hit in one or more screens of this group.
FLuc modulator – inhibits or activates purified firefly luciferase, miR-21 counter-screen; 6.9% of 360,000 active; P08659; purified FLuc, Km substrates, luminescence inhibition; Potency, µM (titrated, usually from 57.5 µM), inactives show at the top dose activity change, negative = inhibition, actives largely listed as inhibitors;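 further: plate controls were vehicle for no effect and reference inhibitor for full effect; nearly all actives have a fitted effect of over 55% in size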
Target sequence (P08659 whole entry, looked up): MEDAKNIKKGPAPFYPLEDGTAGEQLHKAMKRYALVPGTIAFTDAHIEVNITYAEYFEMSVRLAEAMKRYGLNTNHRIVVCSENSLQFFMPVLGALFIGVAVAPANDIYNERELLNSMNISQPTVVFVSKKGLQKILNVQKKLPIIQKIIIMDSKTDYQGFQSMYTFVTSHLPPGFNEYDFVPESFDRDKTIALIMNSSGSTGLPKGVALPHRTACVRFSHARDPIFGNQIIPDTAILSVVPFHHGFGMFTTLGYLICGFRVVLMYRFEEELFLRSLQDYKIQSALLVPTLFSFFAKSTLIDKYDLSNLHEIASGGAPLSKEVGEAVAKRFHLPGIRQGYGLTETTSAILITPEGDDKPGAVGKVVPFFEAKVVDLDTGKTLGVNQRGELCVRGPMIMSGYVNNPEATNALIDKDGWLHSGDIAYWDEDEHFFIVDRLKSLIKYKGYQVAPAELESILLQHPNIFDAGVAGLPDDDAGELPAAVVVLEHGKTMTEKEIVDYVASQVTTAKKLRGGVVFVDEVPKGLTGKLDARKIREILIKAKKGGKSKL
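Purified P. pyralis luciferase (10nM final) with 10uM D-luciferin and 10uM ATP (Km levels) in 50mM Tris acetate pH 7.5, 10mM Mg acetate, 0.01% Tween-20, 0.05% BSA; qHTS 6-point titration, ~60 µM downward; luminescence read.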
ELG1 genotox – induces genotoxicity in HEK293T cells with luciferase-tagged ELG1. Potency, µM (top dose mostly 46 µM), inactives show at the highest dose activity change, positive = activation, most hits filed as activators. AID 504466. HEK293T ELG1-luciferase reporter, luminescence, 16 h. 1.3% of 330,000 active; further: % of control where 0% means no effect; nearly all actives have a fitted effect of over 60% in size
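Genotoxicity was scored as increased ELG1-luciferase reporter signal, measured by ONE-Glo luminescence (30 min, room temperature). Compound or vehicle exposure of the HEK293T reporter cells lasted 16 hr at 37°C.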
SMN2 splice up – increases expression of the SMN2 splice variant. HEK293 SMN2-luciferase splicing reporter, luminescence, 30-36 h. Potency, µM (top dose mostly 46.1 µM), inactives show top-dose activity change, positive = activation, usual class: activators. 2.8% of 210,000 active; further: % of control where 0% means no effect; nearly all actives have a fitted effect of over 55% in size
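HEK293 cells carry an SMN2 […]–luciferase reporter in which exon 7 inclusion puts luciferase in frame. Cells were plated 10-12 h before compound addition, then incubated 30-36 h at 37C. ONE-Glo luminescence was read; sodium butyrate at 4.5 mM final served as control.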
Luc counter – counter-screen: inhibitors of Kinase-Glo firefly luciferase; AID 1379; Kinase-Glo luciferase, ATP luminescence, 8 min; Q27757; 0.28% of 200,000 active; Potency, µM (doses to about 38.3 µM), without a hit: top-dose activity change, negative = inhibition, hits mostly inhibitors; further: on the % scale 0 is the no-effect control and ±100 the full control effect; nearly all actives have a fitted effect of over 60% in size
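Inhibition of Kinase-Glo luciferase light generation was assessed at 10 uM ATP in pH 7.2 imidazole buffer, with luminescence measured after eight minutes at ambient temperature.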
Rab9 prom act – activators of Rab9 promoter; Huh7 Rab9 promoter-luciferase reporter, luminescence, 24 h; Potency, µM (series often up to 9.22 µM), inactives show at the top dose activation, negative = inhibition, most hits filed as activators; 2.8% of 320,000 active; further: % of control where 0% means no effect; nearly all actives have a fitted effect of over 60% in size
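Huh7 reporter line, Rab9 promoter upstream of luciferase. Compound exposure 24 h at 37 °C in reduced-serum medium with 10% FBS. Read-out: luminescence.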
NPC1 prom act – NPC1 promoter activation; Potency, µM (doses to about 9.22 µM), for the others: at the top dose activation, most hits filed as activators; 2.4% of 320,000 active; Huh7 NPC1 promoter luciferase reporter, 24 h; further: % of control where 0% means no effect; nearly all actives have a fitted effect of over 60% in size
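Huh7 reporter cells (NPC1 promoter driving luciferase) are dosed with compound for 24 h at 37 °C, 5% CO2; luciferase detection reagent is then added and luminescence measured after 10 min at ambient temperature.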
* hit, by the source's call; [ ] = remark or other dose. The call rests on the fitted dose curve; in most records, active means well fitted curve in the direction sought with a large enough effect; inconclusive means small, poorly fitted or top-dose-only effect, or another doubt; inactive means no such curve, though single readings can be large; an effect the other way counts as inactive or inconclusive. Potency means the concentration at half of the fitted maximal effect.

For Cc1ccc(N(CC(=O)N2CCN(c3cc(Cl)ccc3C)CC2)S(=O)(=O)c2c(C)noc2C)cc1 the results were FLuc modulator -1.8% and SMN2 splice up -44.6%.
Cc1ccc(-c2cc(C(=O)Nc3ccccc3C)c3ccccc3n2)o1 was read as FLuc modulator 8.49µM*, ELG1 genotox 0.8%, SMN2 splice up 1.2%, Luc counter -1.9%, Rab9 prom act -3.4% and NPC1 prom act -6.3%.
Screening Nc1nc(-c2ccc3c(c2)OCCO3)cs1 returned FLuc modulator 9.53µM*, ELG1 genotox 20.6µM*, SMN2 splice up 15.8µM*, Luc counter -1.9%, Rab9 prom act 3.55µM* and NPC1 prom act 3.55µM*.
Screening Nc1ncnc2c1ncn2[C@@H]1O[C@H](COP(=O)(O)OP(=O)(O)OC[C@H]2OC(O)[C@H](O)[C@@H]2O)[C@@H](O)[C@H]1O (stereo partly drawn) returned SMN2 splice up -7.2%.
Screening Cc1ccc(N/N=C(\C#N)C(=N)N2CCOCC2)cc1 returned FLuc modulator inconclusive, ELG1 genotox inconclusive, SMN2 splice up inconclusive, Luc counter 1.2%, Rab9 prom act inconclusive and NPC1 prom act inconclusive.
For Clc1ccc(OCc2noc(-c3ccsc3)n2)c(Cl)c1 the results were FLuc modulator 4.26µM*, ELG1 genotox inconclusive, Rab9 prom act 3.98µM* and NPC1 prom act 2µM*.
`O=C(CN1C(=O)CCc2cc(S(=O)(=O)N3CCOCC3)ccc21)Nc1cccc(Cl)c1` gave FLuc modulator -10.3%.
Screening CC(=O)Cn1cnc2c(cnn2-c2ccc(C)c(C)c2)c1=O returned FLuc modulator 23.9µM*, ELG1 genotox inconclusive, Rab9 prom act 1.58µM* and NPC1 prom act 3.16µM*.
`CCOCCCn1c(SCC(=O)Nc2ccccc2Cl)nc2c(oc3ccccc32)c1=O` gave FLuc modulator -0.8% and SMN2 splice up -8.5%.
For CCOC(=O)c1ccccc1NC(=O)CSc1nnc(Cc2cccn2C)n1-c1ccc(F)cc1 the results were FLuc modulator 1.4%, ELG1 genotox -3.7%, SMN2 splice up -15.3%, Luc counter 2.4%, Rab9 prom act 3.16µM* and NPC1 prom act 0.6%.
`Cn1c(=O)c2c(nc3n2CC(O)CN3c2ccc(O)cc2)n(C)c1=O` (stereo not drawn) gave FLuc modulator -2.4%, ELG1 genotox -3.8%, Rab9 prom act 1.1% and NPC1 prom act -2.2%.
For COc1ccccc1NC(=O)COc1ccc(CO)cc1Cl the results were FLuc modulator 6.75µM*, ELG1 genotox 14.6µM*, SMN2 splice up 76.4%, Luc counter -3.7%, Rab9 prom act inconclusive and NPC1 prom act inconclusive.
For COc1cc(Br)c(/C=C/c2ccc3cccc(O)c3n2)cc1OC the results were FLuc modulator inconclusive, ELG1 genotox inconclusive, Rab9 prom act -2.5%[1.84 µM] and NPC1 prom act 16.7%.
Screening CSc1ncc(C(=O)NCc2ccc(Cl)cc2)c(C(F)(F)F)n1 returned FLuc modulator 2.1%.
O=c1cc(-c2ccc3c(c2)OCCO3)oc2ccc(Cl)cc12 was read as FLuc modulator 0.379µM*, ELG1 genotox 2.91µM*, SMN2 splice up 2.51µM*, Luc counter -15.3%, Rab9 prom act 0.447µM* and NPC1 prom act 0.631µM*.
Screening Cc1ccc2nc(-c3ccc(N)cc3)sc2c1S(=O)(=O)O returned SMN2 splice up 14.1µM*.
For COc1cccc(NC(=O)c2oc3ccccc3c2NC(=O)c2ccc3c(c2)OCO3)c1 the results were FLuc modulator 2.69µM*, ELG1 genotox -6.8%, SMN2 splice up 0.8%, Luc counter -29.0%, Rab9 prom act 28.3% and NPC1 prom act 15.6%.
For Cc1cc(/C=N/Nc2ncnc(N)c2[N+](=O)[O-])c(C)n1-c1ccccc1 the results were FLuc modulator 0.0757µM*, ELG1 genotox inconclusive, Rab9 prom act -18.1% and NPC1 prom act inconclusive.
Clc1ccc2oc(-c3ccccn3)nc2c1 was read as FLuc modulator -20.7%[2.3 µM], ELG1 genotox inconclusive, SMN2 splice up 15.8µM*, Luc counter inconclusive, Rab9 prom act 3.16µM* and NPC1 prom act 2.51µM*.
O=C(N/N=C/c1ccccc1Cl)c1n[nH]c2c1CCCC2 was read as FLuc modulator 0.213µM*, ELG1 genotox 0.291µM*, SMN2 splice up 0.355µM*, Luc counter 3.16µM*, Rab9 prom act inconclusive and NPC1 prom act 0.631µM*.
Cc1ccc(C(=O)OCCc2c(C)[nH]n(-c3ccccc3)c2=O)cc1 was read as FLuc modulator 13.5µM*, ELG1 genotox -0.1%, SMN2 splice up -21.7%, Luc counter -0.2%, Rab9 prom act 1.9% and NPC1 prom act -4.0%.
COc1ccc(Cc2nc3ccc(C(=O)NCCCSC)cc3o2)cc1OC was read as FLuc modulator 16.9µM*, ELG1 genotox 17.5%, Rab9 prom act inconclusive and NPC1 prom act inconclusive.
`N#C/C(=C\c1ccc(OCc2ccc(Cl)cc2Cl)cc1)c1nc2ccccc2[nH]1` gave FLuc modulator -6.9% and SMN2 splice up -1.7%.
For Cc1ccc(-n2ncc3c(NCCCN(C)C)ncnc32)cc1Cl the results were FLuc modulator 13.5µM*.
Screening Oc1ccc(N=Nc2ccc3c(c2)OCO3)c2ccccc12 returned FLuc modulator 7.57µM*, ELG1 genotox 5.17µM*, Rab9 prom act 3.16µM* and NPC1 prom act inconclusive.
For O=C(Nc1ccc(Cl)cc1)c1ccc(OCC2CCCO2)cc1 (stereo not drawn) the results were FLuc modulator 5.36µM*, ELG1 genotox inconclusive, SMN2 splice up 17.8%, Luc counter 1.0%, Rab9 prom act inconclusive and NPC1 prom act inconclusive.
`CNC(=O)c1cc2cc(OC)ccc2oc1=N` gave FLuc modulator -16.6%, ELG1 genotox 2.4%, SMN2 splice up -13.4%, Luc counter -3.9%, Rab9 prom act 0.0% and NPC1 prom act -6.6%.
COc1ccccc1-c1ccc(SCC(=O)NCCc2ccccc2)nn1 was read as FLuc modulator -11.5%, ELG1 genotox -1.8%, SMN2 splice up -4.6%, Luc counter -1.6%, Rab9 prom act 22.0% and NPC1 prom act -3.1%.
`Cc1cccc(/C=N/n2c(C)nc3ccccc3c2=O)c1` gave FLuc modulator -17.7%, ELG1 genotox -1.4%, Rab9 prom act 7.7% and NPC1 prom act -4.2%.
Screening O=C1CCc2cc(S(=O)(=O)NC(C(=O)Nc3ccc(F)cc3)c3ccccc3)ccc2N1 (stereo not drawn) returned FLuc modulator 3.5% and SMN2 splice up 16.5%.
